# In the library only some 6.8% were active in any assay of this set; here they are far more common.
# C diff growth – blocks growth of Clostridium difficile; Clostridium difficile clinical isolate growth, OD600, 24 h; hits give low values; growth activity, negative = inhibition, % at 16 µg/mL (by protocol); 86,000 compounds, 0.25% hits; AID 1259249;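 active = mean growth activity at or below -80% and every replicate also at or below -80%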;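 note: 0% = DMSO wells and -100% = levofloxacin 16 µg/mL wells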
# Pf Dd2 growth – blocks growth of Plasmodium falciparum Dd2 parasites; P. falciparum Dd2 growth, SYBR Green, 72 h; hits give low values; 94,000 compounds, 2.3% hits; activity change, % at 10 µM; in the data active = activity change below about -80%
# Tcruzi prolif – blocks T. cruzi growth in NIH3T3 culture | T. cruzi beta-gal in NIH3T3, GalScreen luminescence, 90 h | inhibition, % at 8.34 µM | 77,000 compounds, 5.9% hits | AID 624255;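 active = mean inhibition above about 93%, with at least 55% of replicates each passing it, limit read from the data, passing the limit was not always enough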
# Starred values were filed as active, the others as inactive; x = no result given.
SMILES,C diff growth,Pf Dd2 growth,Tcruzi prolif
CCCN(C)C[C@H]1Oc2ncc(C#Cc3ccccc3OC)cc2C(=O)N([C@@H](C)CO)C[C@H]1C,x,78,x
O=C(c1cccc(F)c1)N1CC(=O)N2[C@H](CO)[C@@H](c3ccc(/C=C/c4ccccc4)cc3)[C@H]2C1,10,-19,x
C[C@@H]1CN([C@@H](C)CO)C(=O)c2cc(C#Cc3cccc(F)c3)cnc2O[C@@H]1CN(C)C(=O)C1CCCCC1,x,-86*,122
Cc1cccc(S(=O)(=O)N2[C@@H]3CNC[C@H]2C3c2ccc(-c3cccnc3)cc2)c1 (stereo partly specified),-5,5,x
C[C@@H]1CN([C@@H](C)CO)C(=O)c2cc(NS(=O)(=O)c3cccs3)ccc2O[C@@H](C)CCCCO[C@H]1CN(C)S(=O)(=O)c1cn(C)cn1,3,20,6
C[C@@H]1CN([C@H](C)CO)C(=O)c2cc(NC(=O)Cc3ccccc3)ccc2O[C@@H]1CN(C)C(=O)Nc1ccc(F)cc1,-6,-6,x
COc1ccc(NC(=O)N(C)C[C@@H]2Oc3ccc(NC(=O)CCC(F)(F)F)cc3CC(=O)N([C@@H](C)CO)C[C@@H]2C)cc1,0,6,-6
C[C@@H]1CCCCO[C@@H](CN(C)S(=O)(=O)c2ccc(Cl)cc2)[C@H](C)CN([C@H](C)CO)C(=O)c2cc(NS(=O)(=O)c3ccccc3)ccc2O1,0,-70,104
COc1ccc2c3c(n(C)c2c1)[C@@H](CO)N(Cc1ccccc1OC)CC31CCN(CC2CC2)CC1,13,-91*,x
C[C@H](CO)N1C[C@H](C)[C@@H](CN(C)Cc2ccc3c(c2)OCO3)Oc2c(NC(=O)CCCCCC(=O)Nc3ccccc3N)cccc2C1=O,-6,-85*,x
CC(C)C#Cc1cnc2c(c1)C(=O)N([C@H](C)CO)C[C@@H](C)[C@@H](CN(C)C(=O)c1cccnc1)O2,0,2,-12
CC(C)CC#Cc1cnc2c(c1)C(=O)N([C@H](C)CO)C[C@H](C)[C@H](CN(C)Cc1cccc(C(=O)O)c1)O2,1,8,x
C[C@H](CO)N1C[C@H](C)[C@@H](CN(C)C)Oc2cc(-c3ccccc3F)ccc2S1(=O)=O,-3,1,90
COc1ccc2c3c([nH]c2c1)[C@@H](CO)N(C(=O)Nc1ccc(F)cc1)CC31CCN(S(=O)(=O)c2ccccc2)CC1,8,-84*,x
COc1ccc(NC(=O)N(C)C[C@@H]2OCCCC[C@H](C)Oc3ccc(NS(=O)(=O)c4ccc(C)cc4)cc3C(=O)N([C@H](C)CO)C[C@H]2C)cc1,x,-21,-32
C[C@@H]1CN([C@@H](C)CO)C(=O)Cc2cc(NS(=O)(=O)c3ccccc3)ccc2O[C@H]1CN(C)Cc1ccc(C(=O)Nc2ccccc2N)cc1,5,-72,12
CC=Cc1ccc2n(c1=O)C[C@@H]1[C@@H](CO)[C@H](C(=O)N3CCC(Cc4ccccc4)CC3)N(C)[C@H]21 (mixture of isomers),-8,x,45
C[C@@H]1CCCCO[C@@H](CN(C)Cc2ccc(C(=O)Nc3ccccc3N)cc2)[C@@H](C)CN([C@H](C)CO)C(=O)c2cc(NS(=O)(=O)c3ccccc3)ccc2O1,3,-81*,x
COc1ccc2c3c(n(C)c2c1)[C@@H](CO)N(S(C)(=O)=O)CC31CN(C(=O)C2CC2)C1,7,16,x
Cc1noc(C)c1S(=O)(=O)N(C)C[C@@H]1Oc2ccc(NS(=O)(=O)c3cccs3)cc2CC(=O)N([C@H](C)CO)C[C@H]1C,-3,0,12
C/C=C/c1ccc([C@H]2[C@@H](CO)N(C(=O)c3cnccn3)C23CN(C(=O)CC)C3)cc1,1,-33,x
C[C@@H]1CN([C@@H](C)CO)C(=O)c2cc(C3=CCCC3)cnc2O[C@H]1CN(C)S(=O)(=O)c1cn(C)cn1,-3,24,70
O=C1CNC[C@@H]2[C@@H](c3ccc(C4=CCCCC4)cc3)[C@H](CO)N12,5,19,x
CO[C@@H]1CN(C)C(=O)c2cc(NC(=O)c3ccc(-c4ccccc4)cc3)ccc2OC[C@@H](C)NC[C@@H]1C,x,-97*,x
O=C(NC1CCCC1)N[C@H]1C=C[C@H](CC(=O)N2CCOCC2)O[C@H]1CO,-3,25,x
SMILES,C diff growth,Pf Dd2 growth,Tcruzi prolif
C[C@H](CO)N1C[C@H](C)[C@@H](CN(C)Cc2ccc(Oc3ccccc3)cc2)Oc2ccc(NC(=O)Nc3ccc(F)cc3)cc2C1=O,19,-11,60
CC(C)NC(=O)N1[C@@H](CO)[C@@H](c2ccccc2)C12CN(Cc1ccccc1)C2,-7,-51,x
C[C@H](CO)N1C[C@H](C)[C@H](CN(C)Cc2ccc(C(F)(F)F)cc2)Oc2c(NC(=O)CCCCCC(=O)Nc3ccccc3N)cccc2C1=O,5,-86*,x
C[C@H](CO)N1C[C@H](C)[C@H](CN(C)S(=O)(=O)c2ccc(Cl)cc2)OCCCC[C@H](C)Oc2ccc(NC(=O)CCCN(C)C)cc2C1=O,0,-55,20
C/C=C/c1ccc([C@H]2[C@@H](CO)N(c3nc(C)c(C)s3)[C@@H]2CNCC(C)C)cc1,33,-96*,x
O=C(NC1CCCCC1)N[C@@H]1CC[C@@H](CCNS(=O)(=O)c2ccccc2)O[C@H]1CO,0,-21,-55
C[C@@H]1CCCCO[C@H](CN(C)C(=O)Nc2ccccc2)[C@H](C)CN([C@H](C)CO)C(=O)c2cc(NC(=O)Cc3ccccc3)ccc2O1,x,-68,29
C[C@@H]1CCCCO[C@H](CN(C)Cc2ccc(C(F)(F)F)cc2)[C@@H](C)CN([C@H](C)CO)C(=O)c2cc(NC(=O)CCCCCC(=O)Nc3ccccc3N)ccc2O1,1,-93*,x
C[C@@H]1CN([C@@H](C)CO)C(=O)c2cc(NC(=O)CCCCCC(=O)Nc3ccccc3N)ccc2O[C@@H]1CN(C)Cc1ccc2c(c1)OCO2,0,-64,x
COCC#Cc1ccc2c(c1)O[C@H](CN(C)Cc1ccncc1)[C@@H](C)CN([C@H](C)CO)S2(=O)=O,0,27,44
C[C@@H]1CN([C@H](C)CO)S(=O)(=O)c2ccc(C#Cc3ccccc3)cc2O[C@@H]1CN(C)CC1CC1,4,-60,94
COc1cccc(-c2ccc([C@H]3[C@H](CO)N4CCCCN(Cc5cncnc5)C[C@@H]34)cc2)c1,-9,15,89
O=S(=O)(c1ccccc1)N1CCCCN2[C@H](C1)[C@H](c1ccc(C#CC3CCCC3)cc1)[C@@H]2CO,13,-1,93
C[C@@H]1CN([C@@H](C)CO)C(=O)c2cccc(NC(=O)Nc3ccccc3)c2O[C@@H]1CN(C)C(=O)Nc1ccc2c(c1)OCO2,x,-85*,-3
CC(C)C#Cc1ccc2c(c1)O[C@H](CN(C)CC1CC1)[C@H](C)CN([C@@H](C)CO)S2(=O)=O,x,-38,51
Cc1ccc(S(=O)(=O)N(C)C[C@H]2Oc3cc(C#Cc4ccccc4)ccc3S(=O)(=O)N([C@H](C)CO)C[C@@H]2C)cc1,3,-49,x
CCCN(C)C[C@H]1Oc2ncc(C#Cc3ccc(OC)cc3)cc2C(=O)N([C@@H](C)CO)C[C@H]1C,3,-87*,x
CC(C)NC(=O)Nc1ccc2c(c1)C(=O)N([C@H](C)CO)C[C@@H](C)[C@H](CN(C)C(=O)Nc1ccc(C(F)(F)F)cc1)OCCCC[C@@H](C)O2,8,-53,89
CCC(=O)N1C[C@H](C)[C@@H](OC)CN(C)C(=O)c2ccc(NC(=O)Nc3cccc(F)c3)cc2OC[C@H]1C,-7,-2,-43
COCC#Cc1ccc([C@H]2[C@@H](CO)N3CCCCN(S(=O)(=O)c4cccc(OC)c4)C[C@@H]23)cc1,1,-10,16
O=C(Nc1ccccc1)N1CC(=O)N2[C@H](C1)[C@@H](c1ccc(C#Cc3cccnc3)cc1)[C@@H]2CO,0,-3,x
N#C[C@@H]1[C@H](c2ccc(C3=CCCCC3)cc2)[C@H](CO)N1C(=O)NC1CCCC1,37,-83*,x
